# Values joined by “and” are separate entries in the source; they are usually repeats but may differ in a detail not shown here. Identical values can stand only once. The source holds several records for some structures; these can differ, active in one and inactive in another. Active and inactive are the calls of the source. Where a call stands in place of a potency, no number is given. Unless noted, calls follow the shape of the dose curve; as a rule, active = well fitted curve in the direction sought with a large enough effect in the repeat runs; inconclusive = weak or mixed curves; inactive = no such curve, though single readings can be large; an effect the other way counts as inactive or inconclusive.
# Columns and labels:
# [1] = qHTS assay to identify small molecule antagonists of the thyroid receptor (TR) signaling pathway - cell viability counter screen (AID 743064); also: nearly all actives have a fitted effect of over 50% in size
# How it was run: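 Counter screen for cytotoxicity: compound plus T3 (1 nM final) on GH3.TRE-Luc cells, 23.5 h at 37 °C, then fluorescence viability readout with CellTiter-Fluor.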
# [2] = qHTS assay to identify small molecule antagonists of the thyroid receptor (TR) signaling pathway (AID 743065); also: nearly all actives have a fitted effect of over 55% in size
# How it was run: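 Antagonism measured as loss of luciferase signal in GH3 cells stably carrying a TRE-luciferase reporter, co-treated with compound and T3 (1 nM final) for 23.5 h at 37 C. Viability was read in the same well by CellTiter-Fluor.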
# [3] = system: thyroid hormone receptor (rat, GH3 cells); assay: qHTS assay to identify small molecule agonists of the thyroid receptor (TR) signaling pathway (AID 743066; calls by dose curve)
# [4] = qHTS assay to identify small molecule antagonists of the estrogen receptor alpha (ER-alpha) signaling pathway - cell viability counter screen (AID 743074; calls by dose curve;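 also: HEK293 cells carrying ER-alpha-UAS-bla reporter stimulated with 17beta-estradiol; nearly all actives have a fitted effect of over 45% in size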)
# [5] = qHTS assay to identify small molecule antagonists of the estrogen receptor alpha (ER-alpha) signaling pathway using the BG1 cell line - cell viability counter screen (AID 743081);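 also: compound given together with 17beta-estradiol as the ER stimulus; nearly all actives have a fitted effect of over 45% in size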
# Aromatase (Homo sapiens) = Aromatase (Homo sapiens) (UniProt P11511); assay: qHTS assay to identify aromatase inhibitors (AID 743083); also: nearly all actives have a fitted effect of over 55% in size
# Sequence of Aromatase (Homo sapiens) (P11511 whole entry, looked up): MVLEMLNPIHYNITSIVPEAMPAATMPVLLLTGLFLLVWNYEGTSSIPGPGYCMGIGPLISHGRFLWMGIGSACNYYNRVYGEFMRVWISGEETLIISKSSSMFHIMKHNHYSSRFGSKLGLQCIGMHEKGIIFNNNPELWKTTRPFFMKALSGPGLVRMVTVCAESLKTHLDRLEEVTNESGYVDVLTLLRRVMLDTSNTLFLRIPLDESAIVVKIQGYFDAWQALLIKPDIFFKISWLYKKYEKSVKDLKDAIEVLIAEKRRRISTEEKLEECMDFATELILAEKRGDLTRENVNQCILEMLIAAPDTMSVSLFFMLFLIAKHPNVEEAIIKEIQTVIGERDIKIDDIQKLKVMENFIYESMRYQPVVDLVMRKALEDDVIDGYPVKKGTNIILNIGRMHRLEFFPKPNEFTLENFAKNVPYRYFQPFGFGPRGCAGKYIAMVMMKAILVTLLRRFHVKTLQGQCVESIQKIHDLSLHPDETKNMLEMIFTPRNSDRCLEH
# [6] = target: Estrogen receptor (Homo sapiens) (UniProt P03372); assay: qHTS assay to identify small molecule antagonists of the estrogen receptor alpha (ER-alpha) signaling pathway (AID 743069; active = well fitted curve in the direction sought with a large enough effect in the signal ratio in the repeat runs, not every such curve was filed as active; inconclusive = weak or mixed curves, or effect the other way; inactive = no such curve, though single readings can be large or run the other way; the % refers to the signal ratio)
# Sequence of Estrogen receptor (Homo sapiens) (P03372 whole entry, looked up): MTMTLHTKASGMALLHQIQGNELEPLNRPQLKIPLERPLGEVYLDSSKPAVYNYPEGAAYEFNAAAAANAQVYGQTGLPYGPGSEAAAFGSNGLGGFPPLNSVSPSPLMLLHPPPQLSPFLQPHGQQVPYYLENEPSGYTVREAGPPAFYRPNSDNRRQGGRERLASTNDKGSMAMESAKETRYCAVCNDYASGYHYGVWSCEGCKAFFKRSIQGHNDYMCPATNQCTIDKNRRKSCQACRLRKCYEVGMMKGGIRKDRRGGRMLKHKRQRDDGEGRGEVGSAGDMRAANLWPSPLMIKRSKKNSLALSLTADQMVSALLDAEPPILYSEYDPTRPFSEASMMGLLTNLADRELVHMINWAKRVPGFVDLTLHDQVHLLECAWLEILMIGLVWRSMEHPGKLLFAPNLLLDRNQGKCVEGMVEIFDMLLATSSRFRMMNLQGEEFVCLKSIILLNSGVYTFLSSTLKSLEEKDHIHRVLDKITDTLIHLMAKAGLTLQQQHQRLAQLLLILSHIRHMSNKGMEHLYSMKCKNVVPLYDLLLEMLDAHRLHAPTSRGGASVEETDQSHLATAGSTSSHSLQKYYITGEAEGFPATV
# How it was run: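 Antagonist mode: compounds in DMSO were co-added with 17beta-estradiol to ER-alpha-bla HEK293 cells (2% charcoal-stripped serum) and left 18 h at 37C. Reporter inhibition was measured as FRET fluorescence after 2 h LiveBLAzer substrate at room temperature.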
# [7] = target: Estrogen receptor (Homo sapiens) (UniProt P03372); assay: qHTS assay to identify small molecule agonists of the estrogen receptor alpha (ER-alpha) signaling pathway (AID 743075; calls by dose curve;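 also: HEK293 GripTite cells with ER-alpha and UAS-driven beta-lactamase reporter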)
# [8] = target: Estrogen receptor (Homo sapiens) (UniProt P03372); assay: qHTS assay to identify small molecule agonists of the estrogen receptor alpha (ER-alpha) signaling pathway using the BG1 cell line (AID 743079); also: nearly all actives have a fitted effect of over 20% in size
# [9] = qHTS assay to identify small molecule antagonists of the estrogen receptor alpha (ER-alpha) signaling pathway using the BG1 cell line (AID 743080; calls by dose curve;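 also: BG1 cells stimulated with 17beta-estradiol alongside compound; nearly all actives have a fitted effect of over 25% in size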); settings: BG1Luc4E2 ERE-luciferase antagonist mode, luminescence; activity change, negative = inhibition: at 70.3 µM (top of the series)
# How it was run: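 Endogenous full-length ER-alpha in BG1-Luc-4E2 cells drives a stably integrated 4×ERE luciferase gene; compounds were tested against 17beta-estradiol over 21.5 h, with luminescence and multiplexed viability fluorescence recorded.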
# Potency is read from the fitted curve at half-maximal effect.
Structure (SMILES),Potency [1],Potency [2],Potency [3],Potency [4],Potency [5],Potency (Aromatase (Homo sapiens)),Potency [6],Potency [7],Potency [8],Potency [9]
Cc1cc(C)nc(NS(=O)(=O)c2ccc(N)cc2)n1,inactive,inactive,inactive and 69.4 µM (active),inactive,inactive,inactive,–,–,–,–
CCCCNC(=O)NS(=O)(=O)c1ccc(C)cc1,inactive,inactive,inactive,inactive,inactive,inactive,–,–,–,–
C/C=C/C=C/C(=O)O,inactive,inactive,inactive,inactive,inactive,inactive,–,–,–,–
CC(=O)CCC(=O)O,inactive,–,inactive,inactive,inactive,inactive,inactive,inactive,15 µM (active) and inactive,inactive
CC1(C)O[C@@H]2C[C@H]3[C@@H]4CCC5=CC(=O)C=C[C@]5(C)[C@@]4(F)[C@@H](O)C[C@]3(C)[C@]2(C(=O)CO)O1,inactive,inactive,inactive,inactive,inactive,inactive,–,–,–,–
C=C1CC[C@H](O)C/C1=C\C=C1/CCC[C@]2(C)[C@@H]([C@H](C)CCCC(C)C)CC[C@@H]12,26.6 µM (active) and 48.1 µM (active),21.1 µM (active) and 30.4 µM (active),–,inactive,inactive,inactive,–,inactive,inactive,inactive
Nc1ccc(S(N)(=O)=O)cc1,inactive,inactive,inactive and 9.74 µM (active),inactive,inactive,inactive,–,–,–,–
CCCC[P+](CCCC)(CCCC)CCCC,inactive,inactive,inactive,inactive,inactive,inactive,–,–,–,–
CC(C)NCC(O)c1ccc(O)c(O)c1 (stereo unspecified),inactive,inactive,inactive,inactive,inactive,inactive,–,–,–,–
CN(C)C(=S)SC(=S)N(C)C,2.11 µM (active) and 1.98 µM (active) and 433 nM (active),1.68 µM (active) and 1.57 µM (active) and 306 nM (active),inactive,inactive and 49 µM (active),inactive,2.98 µM (active) and 994 nM (active) and 243 nM (active),–,–,–,–
CC(=O)CC(c1ccccc1)c1c(O)c2ccccc2oc1=O (stereo unspecified),inactive,inactive,inactive,inactive,inactive,–,–,–,–,–
O=C1c2c(O)cccc2Cc2cccc(O)c21,inactive,inactive,inactive,inactive,inactive,inactive,–,–,–,–
COc1ccc(OC(F)(F)F)cc1CN[C@H]1CCCN[C@H]1c1ccccc1,24.3 µM (active),24.3 µM (active),–,–,inactive,–,inactive,inactive,–,–
F[B-](F)(F)F,inactive,inactive,inactive,inactive,inactive,inactive,–,–,–,–
COc1ccc2cc(S(=O)(=O)N[C@H](CC(=O)N[C@H](Cc3ccc(CN4[C@H](C)CCC[C@@H]4C)cc3)C(=O)N(C)C(C)C)c3ccc4c(c3)OCO4)ccc2c1,2.58 µM (active),3.65 µM (active),–,52 µM (active),9.17 µM (active),46 µM (active),inactive,–,–,–
Nc1c(N=Nc2ccc(-c3ccc(N=Nc4cc(S(=O)(=O)O)c5ccccc5c4N)cc3)cc2)cc(S(=O)(=O)O)c2ccccc12,16.8 µM (active) and 27.3 µM (active),10.6 µM (active) and 30.6 µM (active),inactive,inactive,13.3 µM (active) and 24.3 µM (active),–,–,–,–,–
C1CCC(C(CC2CCCCN2)C2CCCCC2)CC1 (stereo unspecified),4.73 µM (active),5.96 µM (active),–,21.3 µM (active),–,–,–,–,–,–
CNNCc1ccc(C(=O)NC(C)C)cc1,inactive,inactive,inactive,inactive,inactive,inactive,–,–,–,–
Nc1ccc(O)c([N+](=O)[O-])c1,45.7 µM (active),inactive,inactive,–,34 µM (active),inactive,–,inactive,inactive,inactive
CCCCCCCCCCCC[N+](C)(C)Cc1ccccc1,5.96 µM (active) and 12 µM (active) and 14.9 µM (active),5.31 µM (active) and 9.5 µM (active) and 11.8 µM (active),inactive,10.7 µM (active) and 24.1 µM (active) and 26.7 µM (active),inactive and 74.5 µM (active),29.8 µM (active) and 42.4 µM (active) and 37.4 µM (active),–,–,–,–
CCCCOC(=O)c1ccc(O)cc1,inactive,inactive,inactive,inactive,inactive,inactive,–,–,–,–
Cc1cn([C@H]2C=C[C@@H](CO)O2)c(=O)[nH]c1=O,inactive,inactive,inactive,inactive,inactive,inactive,–,–,–,–
O=C1NC(=O)C(c2ccccc2)(c2ccccc2)N1,inactive,inactive,inactive,inactive,inactive,inactive,–,–,–,–
CCCCCCc1ccc(O)cc1O,54.6 µM (active) and 54.5 µM (active),61.3 µM (active),inactive,inactive,inactive,inactive and 61.1 µM (active),–,–,–,–
CC(O)(P(=O)(O)O)P(=O)(O)O,inactive,–,inactive,inactive,inactive,inactive,–,–,–,–
CC1(C)S[C@@H]2[C@H](NC(=O)[C@H](N)c3ccccc3)C(=O)N2[C@H]1C(=O)O,–,–,–,inactive,inactive,inactive,–,–,–,–
O=C(O)CC(O)C(=O)O (stereo unspecified),inactive,–,–,inactive,inactive,inactive,–,–,–,–

Structure (SMILES),Potency [1],Potency [2],Potency [3],Potency [4],Potency [5],Potency (Aromatase (Homo sapiens)),Potency [6],Potency [7],Potency [8],Potency [9]
CC(=O)Nc1c(I)c(NC(C)=O)c(I)c(C(=O)O)c1I,inactive,–,inactive,inactive,inactive,–,–,–,–,–
C[C@](N)(Cc1ccc(O)c(O)c1)C(=O)O,inactive,–,inactive,inactive,inactive,inactive,–,–,–,–
CS(=O)(=O)OCCCCOS(C)(=O)=O,inactive,–,–,inactive,inactive,inactive,inactive,inactive,11.9 µM (active) and inactive,inactive
O=C(O)c1ccccc1,inactive,–,–,inactive,inactive,inactive,inactive,inactive,5.1 µM (active) and inactive,inactive
O=CC(=O)c1ccccc1,inactive,–,–,inactive,inactive,inactive,inactive,inactive,inactive,inactive
Cc1ccc(S(=O)(=O)O)cc1,inactive,–,inactive,inactive,inactive,–,–,–,–,–
NC(=O)n1c(O)c(C(=O)c2cccs2)c2cc(Cl)ccc21,–,29.8 µM (active),–,inactive,–,–,21.3 µM [inconclusive] (active),inactive,–,29.8 µM (active)
O=C(Nc1ncc([N+](=O)[O-])s1)c1cccs1,–,21.1 µM (active),inactive,–,–,inactive,inactive,inactive,–,–
Cc1cc(=O)oc2cc(O)ccc12,–,–,inactive,inactive,inactive,inactive,inactive,inactive,inactive,inactive
CC/C(=C(\c1ccccc1)c1ccc(OCCN(C)C)cc1)c1ccccc1,–,8.63 µM (active) [middle of 5 runs],inactive,48.9 µM (active) and 49.4 µM (active) and 49 µM (active),inactive,–,–,–,–,–
O=c1[nH]cc(F)c(=O)[nH]1,20.1 µM (active),–,–,inactive,inactive,inactive,inactive,inactive,inactive,inactive
Oc1ccccc1,inactive,–,–,inactive,inactive,inactive,–,–,–,–
CC(C)c1c(C(=O)Nc2ccccc2)c(-c2ccccc2)c(-c2ccc(F)cc2)n1CC[C@@H](O)C[C@@H](O)CC(=O)O,inactive and 57.1 µM (active),–,inactive,inactive,inactive,–,–,–,–,–
COc1cccc(O)c1O,inactive,–,inactive,inactive,–,35.7 µM (active),–,50.7 µM [activator] (active),inactive,inactive
O=C1O[C@H]([C@@H](O)CO)C(O)=C1O,inactive,–,inactive and 34.3 µM (active),inactive,inactive,inactive,–,–,–,–
CC(=O)C(=O)O,inactive,–,–,inactive,inactive,inactive,–,–,–,–
Cn1c(=O)c2c(ncn2C)n(C)c1=O,inactive,–,–,inactive,inactive,inactive,–,–,–,–
CN1CCc2cccc3c2[C@H]1Cc1ccc(O)c(O)c1-3,29.8 µM (active) and 49.1 µM (active) and 22.8 µM (active),–,–,inactive,69.3 µM (active),21.9 µM (active) and 11.4 µM (active),inactive,inactive,–,–
NC(=O)c1cccnc1,–,–,–,inactive,inactive,inactive,inactive,inactive,inactive,inactive
COc1ccc(CN(CCN(C)C)c2ccccn2)cc1,–,–,inactive,inactive,inactive,–,–,–,–,–
CCN(Cc1c(F)cccc1Cl)c1c([N+](=O)[O-])cc(C(F)(F)F)cc1[N+](=O)[O-],inactive,–,inactive,inactive,inactive,27.3 µM (active),–,inactive,21.7 µM (active),inactive
C1=CC2C3C=CC(C3)C2C1 (stereo unspecified),–,inactive,inactive,–,inactive,–,–,–,–,–
O=C1NS(=O)(=O)c2ccccc21,inactive,–,–,inactive,inactive,inactive,–,–,–,–
Cc1c(C(=O)O)c(O)cc2c1C(=O)c1c(O)c([C@@H]3O[C@H](CO)[C@@H](O)[C@H](O)[C@H]3O)c(O)c(O)c1C2=O,13.3 µM (active) and 59.6 µM (active) and 61.1 µM (active),–,inactive,inactive,18.8 µM (active) and 29.9 µM (active) and 27.3 µM (active),–,inactive,inactive,inactive,–
C=CCc1ccc(O)c(OC)c1,inactive,–,–,inactive,inactive,inactive,inactive,inactive,inactive,inactive
CN(C)CCOC(C)(c1ccccc1)c1ccccn1 (stereo unspecified),–,–,–,inactive,inactive,inactive,–,–,–,–

# From PubChem BioAssay (Tox21)
